Values joined by “and” are separate entries in the source; they are usually repeats but may differ in a detail not shown here. Equal entries are not always repeated. Active and inactive are the calls of the source. The calls were made as follows: active = hit-call score of the fitted dose curve at least 0.9, where 1 is the maximum; inactive = score below 0.9.
read-out: urokinase plasminogen activator (uPA), PLAU (gene 5328); assay: BSK_BE3C_uPA: BioMAP Diversity Plus: BE3C Assay for urokinase plasminogen activator (uPA) Biomarker Activity (AID 2283038); details: primary human bronchial epithelial cells; actives raise or lower the signal;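 as to outcome: uPA read one day after compound addition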
Experimental: BSK_BE3C is a cell-based, multiplexed-readout assay that uses bronchial epithelial cell, a human lung primary cell, with measurements taken at 24 hours after chemical dosing in a 96-well plate.BSK_BE3CA is an assay component measured in the BSK_BE3C assay. It measures uPA antibody related to regulation of gene expression using ELISA technology.Data from the assay component BSK_BE3CA was analyzed into 1 assay endpoint. This assay endpoint, BSK_BE3CA, was analyzed with bidirectional fitting relative to DMSO as the negative control and baseline of activity. Using a type of binding reporter, gain or loss-of-signal activity can be used to understand changes in the signaling as they relate to the gene PLAU. Furthermore, this assay endpoint can be referred to as a primary readout, because this assay has produced multiple assay endpoints where this one serves a signaling function. To generalize the intended target to other relatable targets, this assay endpoint is annotated to the protease intended target family, where the subfamily is serine protease.
The levels of cell surface (or secreted, indicated by the prefix "s") biomarker endpoints were measured by ELISA. Overt cytotoxicity to cells in confluent adherent cultures (all systems other than the BT system) was assessed by measuring total protein levels using sulforhodamine B (SRB) staining in parallel cultures at the time of biomarker measurements, indicated as SRB endpoints. For proliferation assays for adherent cell types, individual cell types are cultured at sub-confluence and relative cell numbers quantified by SRB staining at time points optimized for each system (48 h: 3C and CASM3C systems; 72 h: BT and HDF3CGF systems; 96 h: SAg system). SRB was performed by staining cells with 0.1% SRB after fixation with 10% TCA and reading wells at 560 nm.Viability and proliferation of PBMC (T cells) was quantified by Alamar Blue reduction for the SAg and BT systems. For PBMC viability (referred to as PBMC Cytotoxicity within the assay endpoint names), cells were plated (75,000/well in a 96-well plate) and then chemical samples added for 1 h before addition of activators, SEB and TSST-1 (20 ng/mL final concentration each). Cells were incubated for 90 h. Then, Alamar Blue (20 uL/well) (Invitrogen, Cat DAL1100) was added for 6 h, and the plates were read with a fluorescence microplate reader at 546/580 nm (excitation/emission). For PBMC proliferation, cells were plated and activated as above but incubated for only 16 h prior to addition of Alamar Blue. Plates were read after 6 h.

AC50, active:
O=C(Cl)c1cc(C(=O)Cl)cc(C(=O)Cl)c1 20 µM
CCCCNc1ccc(NCCCC)c2c1C(=O)c1ccccc1C2=O 5 µM
CCCCCCCCCCCCCCCC[N+](C)(C)CC 2.25 µM
C=CCOc1c(Br)cc(Br)cc1Br 20 µM
C#CC1(O)CC[C@H]2[C@@H]3CCC4=CCCC[C@@H]4[C@H]3CC[C@@]21C (stereo partly specified) 20 µM
CCOC(=O)c1ccccc1C(=C1C=C(Br)C(=O)C(Br)=C1)c1cc(Br)c(O)c(Br)c1 3.81 µM and 4.21 µM

outcome, inactive:
CN1C(=O)N(C)C(O)C1O (stereo unspecified)
C=C[Si](OC(C)=O)(OC(C)=O)OC(C)=O
C=CC(=O)OCC(Br)CBr (stereo unspecified)
CC(C)C(=O)C(C)C
CCO[Si](CCCN=C=O)(OCC)OCC
O=C1CCCN1CCO
O=c1c2ccccc2oc2ccccc12
C=CC=CC=CCCCCC
O=Nc1ccc(O)cc1
CCCCC(CC)COC(=O)c1ccccc1O (stereo unspecified)
C/C=C\C/C=C/CCCCCCCCOC(C)=O
S=C(NC1CCCCC1)NC1CCCCC1
O=C(Nc1ccccc1SSc1ccccc1NC(=O)c1ccccc1)c1ccccc1
CCOc1nc(F)cc2nc(S(=O)(=O)Nc3c(Cl)cccc3C(=O)OC)nn12
COCc1c(C(C)C)nc(C(C)C)c(/C=C/[C@@H](O)C[C@@H](O)CC(=O)O)c1-c1ccc(F)cc1
CO[Si](OC)(OC)c1ccccc1
Nc1ccc(N)c(Cl)c1
CC1OC1C1CCC2(C)OC2C1 (stereo unspecified)
c1ccc2c(c1)ccc1ncccc12
O=C(c1ccc(O)cc1)c1ccc(O)cc1O
N#[N+]c1ccc2c(S(=O)(=O)[O-])cccc2c1O
c1ccc2c(c1)ccc1cc3c(ccc4ccccc43)cc12
COc1ccc2nc(N)sc2c1
CCCCC/C=C\C/C=C\CCCCCCCC(=O)OC
CC(C)(c1cc(Br)c(OCCO)c(Br)c1)c1cc(Br)c(OCCO)c(Br)c1
c1ccc(-c2ccccn2)nc1
CCCCCCCCc1ccc(Nc2ccc(CCCCCCCC)cc2)cc1
CCCCC(CC)COCC1CO1 (stereo unspecified)
CCO[Si](C)(OCC)OCC
C=CCOCC(O)CCl (stereo unspecified)

Source: PubChem BioAssay (EPA / NIEHS)
